Assay [1] can be described thus: ATG_XTT_Cytotoxicity: Cytotoxicity Assessment in the Attagene TRANS-FACTORIAL HepG2 Assay (AID 2283584). The method in brief:
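HepG2 human liver cells, transiently transfected with multiple GAL4-UAS reporter units, were dosed and read at 24 h by XTT as cell number. Loss of signal was fitted relative to DMSO negative control baseline.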

A short description of assay [2]: TOX21_p53_BLA_p2_viability: Viability Assessment in the Tox21 HCT-116 p53 Agonism Beta-lactamase Assay, Phase 2 (AID 2283591).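 Further: compound exposure lasted 16 h at 37 °C; actives lower the ATP signal meaning cytotoxicity.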 The method in brief: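 HCT-116 p53-bla cells (4000/well) rested 5 h at 37C, then received compounds in DMSO (217-fold dilution) for 16 h at 37C, 5% CO2. After the CCF4 read, CellTiter-Glo was added; ATP luminescence was read after 30 min at room temperature.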

Assay [3] concerns the target Cellular tumor antigen p53 (Homo sapiens) (UniProt P04637). Briefly: TOX21_p53_BLA_p2_ratio: Tox21 HCT-116 p53 Agonism Beta-lactamase Assay, Ratio, Phase 2 (AID 2283592). The method in brief:
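HCT116 cells carrying a p53-responsive beta-lactamase reporter were plated, incubated 5 h at 37C, then dosed with compounds in DMSO (217-fold dilution) for 16 h. CCF4-AM substrate was added for 2 h at room temperature; the 460/530 nm emission ratio gave gain-of-signal activity relative to DMSO.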

Assay [4] can be described thus: TOX21_p53_BLA_p3_viability: Viability Assessment in the Tox21 HCT-116 p53 Agonism Beta-lactamase Assay, Phase 3 (AID 2283593).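 Further: cells exposed to compound for 16 h before reading.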 The method in brief: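 HCT-116 cells (4000/well) rested 5 h at 37C, then got DMSO compounds by pin tool (217-fold dilution) for 16 h at 37C, 5% CO2. After the bla read, CellTiter-Glo was added and luminescence read at 30 min, room temperature.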

The target in assay [5] is Cellular tumor antigen p53 (Homo sapiens) (UniProt P04637). Description: TOX21_p53_BLA_p3_ratio: Tox21 HCT-116 p53 Agonism Beta-lactamase Assay, Ratio, Phase 3 (AID 2283596). The method in brief:
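HCT116 p53-bla cells (4000/well) given compound in DMSO (217-fold dilution) after 5 h, incubated 16 h at 37C. CCF4-AM substrate 2 h at room temperature; 460/530 nm emission ratio, gain fitted against DMSO.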

Assay [6] can be described thus: TOX21_p53_BLA_p4_viability: Viability Assessment in the Tox21 HCT-116 p53 Agonism Beta-lactamase Assay, Phase 4 (AID 2283597).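 Further: hits lower the luminescence signal meaning cytotoxicity.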 The method in brief: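 HCT116 p53-bla cells (4000/well) rested 5 h at 37C, then received compounds in DMSO (217-fold dilution) for 16 h at 37C, 5% CO2. CellTiter-Glo was added after the CCF4-AM read, and luminescence was read after 30 min at room temperature.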

The target in assay [7] is Cellular tumor antigen p53 (Homo sapiens) (UniProt P04637). Description: TOX21_p53_BLA_p5_ratio: Tox21 HCT-116 p53 Agonism Beta-lactamase Assay, Ratio, Phase 5 (AID 2283599). The method in brief: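 HCT-116 cells carrying a p53-inducible beta-lactamase reporter were seeded at 4000 cells/well and dosed after 5 h with compound in DMSO (217-fold dilution). After 16 h at 37C, CCF4-AM substrate was added for 2 h, and the 460/530 nm emission ratio was scored as gain-of-signal versus DMSO.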
Sequence of Cellular tumor antigen p53 (Homo sapiens) (P04637 whole entry, looked up): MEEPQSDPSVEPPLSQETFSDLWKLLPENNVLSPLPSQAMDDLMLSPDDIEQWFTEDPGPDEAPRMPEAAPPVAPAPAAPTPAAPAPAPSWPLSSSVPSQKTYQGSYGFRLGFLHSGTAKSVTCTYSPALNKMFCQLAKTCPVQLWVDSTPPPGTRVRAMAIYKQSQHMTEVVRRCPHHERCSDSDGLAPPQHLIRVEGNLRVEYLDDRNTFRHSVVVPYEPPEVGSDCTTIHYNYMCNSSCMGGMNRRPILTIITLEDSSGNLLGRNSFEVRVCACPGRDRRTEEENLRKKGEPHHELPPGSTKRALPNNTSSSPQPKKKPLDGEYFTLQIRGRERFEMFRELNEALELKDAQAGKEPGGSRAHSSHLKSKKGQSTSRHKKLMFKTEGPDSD

Assay [8] shares this target. Briefly: TOX21_p53_BLA_p4_ratio: Tox21 HCT-116 p53 Agonism Beta-lactamase Assay, Ratio, Phase 4 (AID 2283601). The method in brief: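 HCT116 cells carrying an inducible beta-lactamase reporter were plated at 4000 cells/well, rested 5 h, then exposed to compounds in DMSO (217-fold dilution) for 16 h at 37C. CCF4-AM substrate was loaded 2 h at room temperature; 460/530 nm emission ratio scored gain-of-signal versus DMSO.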

A short description of assay [9]: TOX21_p53_BLA_p5_viability: Viability Assessment in the Tox21 HCT-116 p53 Agonism Beta-lactamase Assay, Phase 5 (AID 2283600). The method in brief:
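Cells were plated at 4000/well, rested 5 h at 37C, then given compounds in DMSO (217-fold dilution) for 16 h at 37C, 5% CO2. Following the CCF4-AM beta-lactamase read, CellTiter-Glo was added and luminescence was read after 30 min at room temperature.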

In general, AC50 refers to the concentration giving half of the maximal activity seen.

The structures appear in SMILES notation. Records with an inconclusive call do not appear. Active and inactive are the calls of the source. How the source made its calls: active means hit-call score of the fitted dose curve at least 0.9, where 1 is the maximum; inconclusive means response in the unintended direction; inactive means score below 0.9.

Regarding `CCCCCCC(O)CCCCCCCCCCC(=O)O` (stereo not given), the compound was called inactive in assay [1].
For `CC1=C(Br)C(=O)C(Br)=C/C1=C(/c1ccccc1S(=O)(=O)O)c1cc(Br)c(O)c(Br)c1C`, in [1], the call was inactive.
Turning to `C=Cc1ccc(C(C)(C)C)cc1`, in assay [1], the outcome was inactive.
As for `BrCc1cccc(Oc2ccccc2)c1`, the compound was called inactive in assay [1].
As to `CCCCCCCCCCCC(=O)OCC(O)CO` (stereo not given), the outcome in assay [1] was inactive.
Consider `CCCCCCC(=O)c1ccccc1`, for which the compound was classed as inactive in [1].
The same measure, in the same setting: for `CCOC(=O)CC(C)O` (stereo not given) the value was “inactive”.
Take `CCC1CCCCC1`: the outcome in assay [1] was inactive.
For the compound `CC1(C)COCN1`, the compound was classed as inactive in assay [1].
As for `NCc1ccco1`, in [1], the outcome was inactive.
Regarding `COc1cc(Cl)c(OC)cc1N`, the compound was called inactive in assay [1].
Regarding `CCC(C)c1cc([N+](=O)[O-])cc([N+](=O)[O-])c1OC(=O)OC(C)C` (stereo not given), the compound was classed as inactive in [1], in assay [2], in assay [4], in assay [6] and in assay [8]. Moreover, the AC50 in [3] is 7.55 µM (active); in assay [5], 35.3 µM (active); in [7], 36.9 µM (active).
Turning to `OCCCCC(O)CO` (stereo not given), the result in assay [1], in assay [2], in assay [3], in [4], in [5] and in [6] was inactive. The outcome in assay [7], in [9] and in assay [8] was inactive.
For the compound `CCOc1ccc(NC(=O)CC(C)O)cc1` (stereo not given), the result in assay [1], in assay [2], in assay [3], in assay [4], in assay [5] and in assay [7] was inactive. Besides, the compound was classed as inactive in [9] and in assay [8].
With `CC1C2CC(CC2C2CCCC(O)C2)C1(C)C` (stereo not given), the outcome in assay [1], in assay [2], in assay [3], in assay [4], in [5] and in [6] was inactive. Moreover, the result in [7], in assay [9] and in assay [8] was inactive.

These data come from PubChem BioAssay (EPA / NIEHS).
